# Source: PubChem BioAssay AID602342 (Broad Institute, 2012)
# The campaign covered roughly 340,000 compounds. About 1,000 (0.29%) were called active. The sample holds actives, similar compounds and a random draw of the others, so the mix is not that of the screen.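 The calls were made as follows: active = mean replicate activation score at least 90 and every replicate individually at or above 90; inconclusive = only one of the two criteria met; inactive = neither criterion met.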
# Experiment: miR-122 Renilla sensor signal increase in Huh7, primary screen, miR-122 inhibitor project, cell-based, single point, plate reader (AID 602342);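 also: higher luciferase means less miR-122 activity so hits act as miR-122 inhibitors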
# Conditions: Huh7 miR-122 Renilla luciferase sensor, 48 h, stronger effect = higher value, neutral wells = 0, positive control = 100; at 16.7 µM unless noted
row,Structure (SMILES),activation (reporter increase)
1,COc1ccc(CCNC(=O)c2ccccc2OCc2ccccc2)cc1,-1.62% [at 12.5 µM] (inactive)
2,O=C(O)c1ccc(F)c(S(=O)(=O)Nc2ccccc2)c1,3.15% [at 12.5 µM] (inactive)
3,COc1ccc(CN(C)C[C@H]2Oc3c(NS(=O)(=O)c4ccccc4)cccc3C(=O)N([C@@H](C)CO)C[C@H]2C)cc1,4.79% (inactive)
4,CC(C)NC(=O)N(C)C[C@@H]1Oc2c(NC(=O)c3cnccn3)cccc2C(=O)N([C@@H](C)CO)C[C@@H]1C,4.6% (inactive)
5,Cc1noc(C)c1NC(=O)Nc1ccc2c(c1)C(=O)N([C@H](C)CO)C[C@@H](C)[C@H](CN(C)C(=O)Nc1cccc3ccccc13)OCCCC[C@@H](C)O2,0.113% (inactive)
6,COCC(=O)Nc1ccc2c(c1)[C@@H]1C[C@H](CC(=O)NCc3cc(F)ccc3F)O[C@@H](CO)[C@@H]1O2,12.6% (inactive)
7,C[C@H](CO)N1C[C@H](C)[C@H](CN(C)C)Oc2ccc(NC(=O)c3ccncc3)cc2CC1=O,5.36% (inactive)
8,Cc1cc(-c2ccc(C)c(S(=O)(=O)NCCCN(Cc3ccccc3)C(C)C)c2)on1,46.4% [at 12.5 µM] (inactive)
9,C[C@@H]1CN([C@@H](C)CO)C(=O)c2cc(NC(=O)Nc3cccc4ccccc34)ccc2O[C@H]1CN(C)Cc1ccc(Oc2ccccc2)cc1,-7.47% (inactive)
10,COc1ccc(NC(=O)N(C)C[C@H]2OCCCC[C@@H](C)Oc3ccc(NC(=O)NC4CCCCC4)cc3C(=O)N([C@@H](C)CO)C[C@H]2C)cc1,-3.11% (inactive)
11,O=C(C[C@@H]1C[C@@H]2c3cc(NC(=O)Nc4ccccc4F)ccc3O[C@@H]2[C@H](CO)O1)NCCc1ccccc1,-2.6% (inactive)
12,C[C@H]1CN([C@@H](C)CO)C(=O)c2cccc(NC(=O)Nc3ccc(F)cc3)c2O[C@H]1CN(C)S(=O)(=O)c1cn(C)cn1,4.09% (inactive)
13,O=C(CCc1ccc(S(=O)(=O)NC2CCCCC2)cc1)NCc1ccccc1,101% [at 12.5 µM] (active)
14,CN1CCN(C(=O)C[C@H]2C[C@@H]3c4cc(NS(=O)(=O)c5ccc(F)cc5)ccc4O[C@@H]3[C@@H](CO)O2)CC1,-5.91% (inactive)
15,CCCC(=O)Nc1nc2ccc(NC(=O)c3c(F)c(F)c(OC)c(F)c3F)cc2s1,143% [at 12.5 µM] (active)
16,Cc1ccc(S(=O)(=O)NC2CCCCCC2)cc1C(N)=O,62.2% [at 12.5 µM] (inactive)
17,CSc1nc2ccc(NC(=O)c3c(F)cccc3F)cc2s1,-16% [at 12.5 µM] (inactive)
18,COc1ccc(-c2cc(NC(C)=O)c3ncc(-c4cc(OC)c(OC)c(OC)c4)n3c2)cn1,107% [at 12.5 µM] (active)
19,O=C(CN1CCOCC1)Nc1ccc(NC(=O)CN2CCOCC2)c(Cl)c1,4.91% [at 12.5 µM] (inactive)
20,COc1ccc(/C=C/C(=O)c2c(O)cc(OC)cc2OC)cc1,2.04% [at 12.5 µM] (inactive)
21,CC(=O)N(C)C[C@@H]1Oc2cc(-c3cccnc3)ccc2S(=O)(=O)N([C@@H](C)CO)C[C@H]1C,0.602% (inactive)
22,Cc1ccccc1-c1cnc2c(c1)C(=O)N([C@@H](C)CO)C[C@@H](C)[C@@H](CN(C)CC1CCOCC1)O2,-4.12% (inactive)
23,COc1ccccc1-c1cc(NC(C)=O)c2ncc(-c3ccc(F)cc3)n2c1,5.94% [at 12.5 µM] (inactive)

row,Structure (SMILES),activation (reporter increase)
1,Cc1ccc(S(=O)(=O)Nc2ccc3c(c2)C(=O)N([C@H](C)CO)C[C@H](C)[C@H](CN(C)S(=O)(=O)c2ccc(F)cc2)O3)cc1,-7.86% (inactive)
2,CCC(=O)Nc1ccc2c(c1)C(=O)N(C)[C@@H]1CC[C@@H](CC(=O)NCCc3ccccc3)O[C@H]1CO2,-4.08% (inactive)
3,O=C(/C=C(O)/C=C/c1ccc(O)cc1)/C=C/c1ccc(O)cc1,140% [at 12.5 µM] (active)
4,CN(C[C@@H]1[C@H](c2ccccc2)[C@@H](CO)N1Cc1ccccn1)S(C)(=O)=O,0% (inactive)
5,CCC(=O)N1[C@H](CO)[C@@H]2c3ccccc3N(S(=O)(=O)c3ccccc3C)C[C@@H]21,0% (inactive)
6,O=C1c2ccccc2C2=Nc3ccccc3SC(c3ccccc3F)C12 (configuration not stated),162% [at 12.5 µM] (active)
7,CC(=O)N(C)C[C@H]1Oc2ncc(-c3cccc(F)c3)cc2C(=O)N([C@@H](C)CO)C[C@H]1C,-3.49% (inactive)
8,CCOc1ccccc1CNS(=O)(=O)c1cc(-c2cc(C)no2)ccc1C,54.4% [at 12.5 µM] (inactive)
9,C[C@H]1CCCCO[C@@H](CN(C)C(=O)Nc2cccc3ccccc23)[C@@H](C)CN([C@@H](C)CO)C(=O)c2cc(NS(=O)(=O)c3cn(C)cn3)ccc2O1,-0.833% (inactive)
10,CC1CCCCC1NC(=O)/C(C#N)=C/C=C/c1ccccc1[N+](=O)[O-] (configuration not stated),102% [at 12.5 µM] (active)
11,Cc1cc(C(=O)CCC(=O)NNC(=O)c2ccccc2O)c(C)s1,-0.772% [at 12.5 µM] (inactive)
12,C[C@@H]1CN([C@@H](C)CO)C(=O)c2cc(NC(=O)Cc3ccccc3)ccc2O[C@@H](C)CCCCO[C@H]1CN(C)C(=O)Cc1ccccc1,0.724% (inactive)
13,O=C(Nc1cccc(S(=O)(=O)NC2=NCCC2)c1)c1ccc(F)cc1F,0.138% [at 12.5 µM] (inactive)
14,O=S(=O)(NC1CCCC1)c1ccc(-n2cnnn2)cc1,-2.1% [at 12.5 µM] (inactive)
15,COc1ccc(S(=O)(=O)Nc2ccc3c(c2)C(=O)N([C@@H](C)CO)C[C@@H](C)[C@H](CN(C)C(=O)CCC(F)(F)F)OCCCC[C@H](C)O3)cc1,-1.47% (inactive)
16,COc1ccc(NC(=O)Nc2ccc3c(c2)C(=O)N([C@H](C)CO)C[C@H](C)[C@H](CN(C)S(=O)(=O)c2ccc(OC)cc2)O3)cc1,-11.1% (inactive)
17,C[C@@H]1CN([C@@H](C)CO)C(=O)c2cc(-c3cncnc3)cnc2O[C@H]1CN(C)C(=O)c1cccc(F)c1,-0.099% (inactive)
18,C[C@@H]1CN([C@H](C)CO)C(=O)c2cccc(NC(=O)c3cnccn3)c2O[C@@H]1CN(C)Cc1ccncc1,-3.39% (inactive)
19,C[C@H](CO)N1C[C@H](C)[C@@H](CN(C)C(=O)C2CC2)Oc2ncc(-c3cccc(F)c3)cc2C1=O,-1.71% (inactive)
20,Cc1sc2ncnc(SCC(=O)Nc3ccc(CN4CCCC4)cc3)c2c1C,2.95% [at 12.5 µM] (inactive)
21,CCS(=O)(=O)c1ccc(O)c(NC(=O)COc2ccc(Cl)cc2)c1,2.08% [at 12.5 µM] (inactive)
22,CC(C)NC(=O)Nc1ccc2c(c1)C(=O)N([C@H](C)CO)C[C@H](C)[C@@H](CN(C)S(=O)(=O)c1ccc(F)cc1)OCCCC[C@H](C)O2,-3.83% (inactive)
23,Cn1cnc(S(=O)(=O)N2C[C@@H](O)COC[C@H]3O[C@@H](CC(=O)NCc4ccc(F)cc4)CC[C@@H]32)c1,2.69% (inactive)

row,Structure (SMILES),activation (reporter increase)
1,Cc1noc(C)c1NC(=O)Nc1ccc2c(c1)CC(=O)N([C@@H](C)CO)C[C@@H](C)[C@H](CN(C)Cc1ccc(Oc3ccccc3)cc1)O2,-3.38% (inactive)
2,C[C@@H]1CN([C@@H](C)CO)C(=O)Cc2cc(NC(=O)C3CC3)ccc2O[C@H]1CN(C)C(=O)NC1CCCCC1,0.966% (inactive)
3,CCC(=O)N[C@H]1C=C[C@@H](CC(=O)NCC2CCCCC2)O[C@H]1CO,-4.01% (inactive)
4,CSc1ccc(S(=O)(=O)NC2CCCCC2)cc1,102% [at 12.5 µM] (active)
5,Cc1noc(C)c1NC(=O)N(C)C[C@H]1OCCCC[C@H](C)Oc2ccc(NC(=O)Nc3ccccc3)cc2C(=O)N([C@H](C)CO)C[C@@H]1C,-0.276% (inactive)
6,O=C(CN1CCOCC1)Nc1cc(Cl)ccc1Cl,101% [at 12.5 µM] (active)
7,CC(C)CNS(=O)(=O)c1ccc(CCC(=O)NCc2ccc(Cl)cc2)cc1,15.1% [at 12.5 µM] (inactive)
8,CCC(=O)N1[C@@H]2c3ccc(-c4cccnc4)c(=O)n3C[C@H]1[C@H](CO)[C@H]2C(=O)N1CCc2ccccc2C1,2.45% (inactive)
9,COCCNC(=O)C[C@@H]1CC[C@H]2[C@H](COc3ccc(NS(=O)(=O)c4ccc(Cl)cc4)cc3C(=O)N2C)O1,12.5% (inactive)
10,C[C@H](CO)N1C[C@H](C)[C@H](CN(C)CC2CCCCC2)Oc2c(NC(=O)c3cnccn3)cccc2C1=O,119% (active)
11,CCCN1C[C@H](C)[C@@H](OC)CN(C)C(=O)c2ccc(NC(=O)CC)cc2OC[C@@H]1C,4.54% (inactive)
12,Cc1cc(C(C)(C)C)cc(S(=O)(=O)Nc2ccc(C(=O)O)cc2)c1C,165% [at 12.5 µM] (active)
13,COCC(=O)Nc1ccc2c(c1)C(=O)N(C)[C@@H]1CC[C@@H](CC(=O)NCc3cccc(F)c3)O[C@@H]1CO2,41.7% (inactive)
14,CS(=O)(=O)N1[C@H](C(=O)NCc2ccncc2)[C@@H](CO)[C@@H]2Cn3c(ccc(C4=CCCCC4)c3=O)[C@@H]21,1.3% (inactive)
15,O=C(Oc1ccc(F)cc1)N1CCOCC1,-3.21% [at 12.5 µM] (inactive)
16,Cc1cc(C(=O)N/N=C\C(Br)=C\c2ccccc2)c(C)o1,1.4% [at 12.5 µM] (inactive)
17,CS(=O)(=O)N(CC(=O)Nc1ccc(Cl)c(Cl)c1)C1CCCCC1,174% [at 12.5 µM] (active)
18,CN1C(=O)c2cc(NC(=O)c3cscn3)ccc2OC[C@@H]2O[C@H](CC(=O)N3CCCCC3)CC[C@H]21,4.63% (inactive)
19,COc1ccc(CNS(=O)(=O)c2cc3c4c(c2)CCN4C(=O)CC3)cc1,2.78% [at 12.5 µM] (inactive)
20,CCOc1ccc(S(=O)(=O)Nc2ccncc2)c(C)c1C,20.9% [at 12.5 µM] (inactive)
21,COc1ccc(S(=O)(=O)Nc2ccc3c(c2)C(=O)N([C@@H](C)CO)C[C@H](C)[C@@H](CN(C)C(=O)NC(C)C)OCCCC[C@H](C)O3)cc1,15.2% (inactive)
